Laboratory results as given in PubChem BioAssay (Tox21).
Inconclusive results are not listed. Entries that show only a call come without a potency. Calls of active or inactive are those of the source. Unless noted, calls come from the whole dose curve; as a rule, active = well fitted curve in the direction sought with a large enough effect in the repeat runs; inconclusive = weak or mixed curves; inactive = no such curve, though single readings can be large; an effect the other way counts as inactive or inconclusive.

Legend:
[1] = target: Aryl hydrocarbon receptor (Homo sapiens) (UniProt P35869); test: qHTS assay to identify small molecule that activate the aryl hydrocarbon receptor (AhR) signaling pathway (AID 743085); conditions: HepG2 AhR-luc (HG2L7.5c1), luciferase, 24 h; series mostly up to 70.3 µM; note: nearly all actives have a fitted effect of over 15% in size; note: potency is the fitted concentration of half-maximal effect;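 for activation: HG2L7.5c1 human HepG2 liver cells with stably integrated DRE-driven firefly reporter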
Procedure, shortened: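 Stably transfected human liver carcinoma cells (HG2L7.5c1; 20 DRE-firefly luciferase) were incubated 5 h, dosed, and kept 24 h at 37C. Agonism was scored from increased luciferase luminescence.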

[2] = qHTS assay to identify small molecule that activate the aryl hydrocarbon receptor (AhR) signaling pathway - cell viability counter screen (AID 743086); conditions: HepG2-AhR-luc viability, CellTiter-Fluor, 24 h; series mostly up to 70.3 µM;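 note: HepG2 liver cells carrying the AhR DRE luciferase reporter; nearly all actives have a fitted effect of over 45% in size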
Procedure, shortened: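 Cytotoxicity counter screen: CellTiter-Fluor signal (30 min, 37 C) in 4000 HepG2 cells/well carrying the DRE-luciferase reporter, following 24 h compound exposure at 37 C.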

[3] = target: Peroxisome proliferator-activated receptor gamma (Homo sapiens) (UniProt P37231); test: qHTS assay to identify small molecule agonists of the peroxisome proliferator-activated receptor gamma (PPARg) signaling pathway (AID 743094; active = well fitted activation curve with a large enough effect in the signal ratio in the repeat runs, not every such curve was filed as active; the % refers to the signal ratio); conditions: HEK293H PPARg-UAS-bla, beta-lactamase FRET ratio, 17 h; series mostly up to 57 µM
Procedure, shortened: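 Beta-lactamase FRET fluorescence was the read-out after a 1 h room-temperature substrate step, following 17 h compound treatment at 37C of HEK293H cells expressing a UAS-driven bla reporter responsive to PPARg.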

[4] = qHTS assay for small molecule agonists of the antioxidant response element (ARE) signaling pathway (AID 743202; active = well fitted activation curve with a large enough effect in the signal ratio in the repeat runs, not every such curve was filed as active; the % refers to the signal ratio; note: potency is the fitted concentration of half-maximal effect); conditions: HepG2 ARE-bla reporter, beta-lactamase FRET, 16 h; series mostly up to 73.3 µM
Procedure, shortened: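 An ARE-responsive beta-lactamase gene stably integrated in HepG2 cells serves as reporter. After 5 h plating and 16 h compound incubation at 37 C, fluorescence of the B/G FRET substrate was measured.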

[5] = qHTS assay for small molecule agonists of the antioxidant response element (ARE) signaling pathway - cell viability counter screen (AID 743203; calls by dose curve; note: nearly all actives have a fitted effect of over 55% in size); conditions: ARE-bla HepG2 viability, CellTiter-Glo luminescence, 16 h; series mostly up to 73.3 µM
Procedure, shortened: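 HepG2 cells carrying ARE-driven beta-lactamase; 2,000 cells/well; 5 hrs plating; compound pinned from DMSO; 16 hrs 37C/5% CO2; CellTiter-Glo added; 30 min RT; luminescence.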

[6] = qHTS assay for small molecule activators of the heat shock response signaling pathway - cell viability counter screen (AID 743209); conditions: HSE-bla HeLa viability, CellTiter-Glo luminescence, 5 h; series mostly up to 62.6 µM; note: nearly all actives have a fitted effect of over 50% in size
Procedure, shortened: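 Luminescence from CellTiter-Glo, added after the beta-lactamase FRET read, gave the viability signal. Cells were HSE-bla HeLa treated with DMSO-dissolved compounds for 5 h at 37 C following overnight plating.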

[7] = qHTS assay for small molecule activators of the heat shock response signaling pathway (AID 743210; active = well fitted activation curve with a large enough effect in the signal ratio in the repeat runs, with a control signal flat, not every such curve was filed as active; the % refers to the signal ratio;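 note: HeLa cells with beta-lactamase reporter driven by heat shock elements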); conditions: HeLa HSE-bla reporter, beta-lactamase ratio, 5 h; series mostly up to 62.6 µM
Procedure, shortened: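 In HSE-bla HeLa cells, 5 h compound incubation (37 C) precedes addition of LiveBLAzer B/G substrate; after 2.5 h at room temperature, fluorescence intensity indicates reporter induction.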

[8] = qHTS assay to identify small molecule agonists of the peroxisome proliferator-activated receptor delta (PPARd) signaling pathway - cell viability counter screen (AID 743211); conditions: PPARd-bla HEK293H viability, CellTiter-Glo luminescence, 17 h; series mostly up to 62.6 µM; note: nearly all actives have a fitted effect of over 55% in size
Procedure, shortened: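 In the same wells used for beta-lactamase reporter measurement, cytotoxicity is scored by CellTiter-Glo. HEK293H PPARd-bla cells receive compound for 17 h at 37C following a 5 h settling period.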

[9] = qHTS assay to identify small molecule antagonists of the peroxisome proliferator-activated receptor gamma (PPARg) signaling pathway - cell viability counter screen (AID 743194); conditions: PPARg-bla HEK293H viability, CellTiter-Glo luminescence, 17 h, co-treated with 50 nM rosiglitazone; series mostly up to 62.6 µM; note: nearly all actives have a fitted effect of over 55% in size
Procedure, shortened: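 Viability was measured as CellTiter-Glo luminescence in GeneBLAzer PPARg UAS-bla HEK293H cells. These cells had been exposed 17 h at 37 C to compounds together with rosiglitazone at 50 nM final, with the beta-lactamase readout taken in the same wells.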

[10] = target: Peroxisome proliferator-activated receptor gamma (Homo sapiens) (UniProt P37231); test: qHTS assay to identify small molecule antagonists of the peroxisome proliferator-activated receptor gamma (PPARg) signaling pathway (AID 743191; calls by dose curve; note: nearly all actives have a fitted effect of over 30% in size); conditions: HEK293H PPARg-UAS-bla, beta-lactamase ratio, antagonist, 17 h; series mostly up to 62.6 µM
Procedure, shortened: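 Beta-lactamase reporter under UAS control in HEK293H PPARg-bla cells; compound treatment 17 h at 37C. Read-out: fluorescence intensity after 1 h room-temperature incubation with LiveBLAzer B/G FRET substrate.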

Aryl hydrocarbon receptor (Homo sapiens), sequence (P35869 whole entry, looked up): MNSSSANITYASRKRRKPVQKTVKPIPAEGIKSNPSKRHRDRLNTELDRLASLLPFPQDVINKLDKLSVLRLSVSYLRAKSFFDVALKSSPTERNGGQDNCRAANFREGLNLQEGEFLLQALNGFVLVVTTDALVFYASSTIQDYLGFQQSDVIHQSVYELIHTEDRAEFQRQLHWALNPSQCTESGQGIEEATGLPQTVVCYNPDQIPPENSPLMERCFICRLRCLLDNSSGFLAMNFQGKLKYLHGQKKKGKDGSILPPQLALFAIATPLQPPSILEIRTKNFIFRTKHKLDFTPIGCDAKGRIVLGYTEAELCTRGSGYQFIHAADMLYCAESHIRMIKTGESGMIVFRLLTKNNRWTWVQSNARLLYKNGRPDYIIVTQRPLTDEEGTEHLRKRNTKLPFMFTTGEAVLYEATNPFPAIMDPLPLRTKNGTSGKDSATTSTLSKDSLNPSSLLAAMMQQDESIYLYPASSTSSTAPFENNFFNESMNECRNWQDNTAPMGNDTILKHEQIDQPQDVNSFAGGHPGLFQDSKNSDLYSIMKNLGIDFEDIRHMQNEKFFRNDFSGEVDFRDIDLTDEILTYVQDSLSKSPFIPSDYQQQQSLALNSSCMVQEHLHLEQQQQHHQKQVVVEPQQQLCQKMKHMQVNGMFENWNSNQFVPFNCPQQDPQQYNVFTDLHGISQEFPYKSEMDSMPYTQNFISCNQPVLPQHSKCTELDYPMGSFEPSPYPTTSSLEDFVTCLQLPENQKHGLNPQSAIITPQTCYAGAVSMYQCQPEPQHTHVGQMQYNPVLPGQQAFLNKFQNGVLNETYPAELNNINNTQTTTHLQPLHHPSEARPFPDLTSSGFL
Peroxisome proliferator-activated receptor gamma (Homo sapiens), sequence (P37231 whole entry, looked up): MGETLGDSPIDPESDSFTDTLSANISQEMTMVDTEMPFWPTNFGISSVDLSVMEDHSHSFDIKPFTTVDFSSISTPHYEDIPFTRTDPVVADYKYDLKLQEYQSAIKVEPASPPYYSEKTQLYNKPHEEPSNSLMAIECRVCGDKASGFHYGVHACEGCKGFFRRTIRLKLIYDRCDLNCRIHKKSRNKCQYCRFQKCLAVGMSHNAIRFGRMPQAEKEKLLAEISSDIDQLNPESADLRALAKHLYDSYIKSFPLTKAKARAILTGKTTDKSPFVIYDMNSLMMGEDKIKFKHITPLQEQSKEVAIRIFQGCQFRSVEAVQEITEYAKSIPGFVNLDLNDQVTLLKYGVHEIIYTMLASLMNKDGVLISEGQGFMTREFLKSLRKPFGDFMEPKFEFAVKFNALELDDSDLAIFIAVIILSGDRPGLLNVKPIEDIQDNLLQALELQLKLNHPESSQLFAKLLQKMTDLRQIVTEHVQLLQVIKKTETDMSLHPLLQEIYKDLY

Row | SMILES | Potency [1] | Potency [2] | outcome [3] | Potency [4] | Potency [5] | Potency [6] | Potency [7] | Potency [8] | Potency [9] | Potency [10]
1 | CCCCOC(=O)CCCCC(=O)OCCCC | inactive | inactive | inactive | inactive | inactive | inactive | inactive | inactive |  | 
2 | COC(=O)c1sccc1S(N)(=O)=O | inactive | inactive | inactive |  | inactive | inactive | inactive | inactive | inactive | 
3 | C[C@@H]1[C@H](O)[C@@H](C)/C=C/C=C\C=C\C=C\C=C\C=C\C=C\[C@H](O[C@@H]2O[C@H](C)[C@@H](O)[C@H](N)[C@@H]2O)C[C@@H]2O[C@](O)(C[C@@H](O)C[C@@H](O)[C@H](O)CC[C@@H](O)C[C@@H](O)CC(=O)O[C@H]1C)C[C@H](O)[C@H]2C(=O)O (stereo in doubt) | inactive | inactive | inactive |  | inactive | inactive | inactive |  |  | 
4 | O=C1[C@@H]2[C@H]3CC[C@H](C3)[C@@H]2C(=O)N1CCCCN1CCN(c2ncccn2)CC1 | inactive | inactive | inactive |  | inactive | inactive | inactive | inactive | inactive | 
5 | Cc1ccc(S(=O)(=O)NC(=O)NC2CCCCC2)cc1 | inactive | inactive | inactive | inactive | inactive | inactive | inactive | inactive |  | 
6 | O=C(C(=O)c1ccco1)c1ccco1 | inactive | inactive | inactive |  | inactive | inactive | inactive | inactive |  | 
7 | CCCCCCCCCCCCCC(=O)OCC(O)CO (stereo unspecified) | inactive | inactive |  | inactive |  | inactive | inactive |  | inactive | 
8 | Nc1ccn([C@H]2CS[C@@H](CO)O2)c(=O)n1 | inactive | inactive |  |  | inactive | inactive | inactive | inactive |  | 
9 | O=C(O)CNC(=O)c1ccccc1I | inactive |  | inactive | inactive | inactive | inactive | inactive | inactive | inactive | inactive
10 | CCCCCC | inactive | inactive |  | inactive | inactive | inactive | inactive | inactive | inactive | 
11 | Cc1ccc2c(c1[N+](=O)[O-])C(=O)c1ccccc1C2=O | 30 µM (active) | inactive |  | 6.73 µM (active) |  | inactive | inactive | inactive | inactive | 
